The values that follow come from PubChem BioAssay (EPA / NIEHS).

Common to all, as to settings: mRNA level, 48 h; actives raise or lower the signal
Read-out in experiment [1]: Insulin Like Growth Factor 1 (IGF1), IGF1 (gene 3479)
The experiment in a line: LTEA_HepaRG_IGF1: Life Technologies and Expression Analysis (LTEA) Assay for Insulin Like Growth Factor 1 (IGF1) using HepaRG (AID 2283506). In short, it runs like this:
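Endpoint: IGF1 mRNA change by qRT-PCR, housekeeping-normalized, fitted bidirectionally relative to 0.5% DMSO vehicle. Human HepaRG cells were treated 48 h in serum-free induction medium, eight half-log concentrations topping at 100 uM.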

Read-out in experiment [2]: Intercellular Adhesion Molecule 1 (ICAM1), ICAM1 (gene 3383)
The experiment in a line: LTEA_HepaRG_ICAM1: Life Technologies and Expression Analysis (LTEA) Assay for Intercellular Adhesion Molecule 1 (ICAM1) using HepaRG (AID 2283507). The method in brief:
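ICAM1 transcript levels measured by qRT-PCR, normalized to three housekeeping genes (ACTB, GAPDH, POLR2A), after 48 h chemical exposure of HepaRG cells. Duplicate eight-point half-log series from 100 uM in 0.5% DMSO; gain or loss fitted against vehicle.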

Read-out in experiment [3]: Insulin-like growth factor-binding protein 1 (IGFBP1), IGFBP1 (gene 3484)
Nature of the experiment: LTEA_HepaRG_IGFBP1: Life Technologies and Expression Analysis (LTEA) Assay for Insulin-like growth factor-binding protein 1 (IGFBP1) using HepaRG (AID 2283508). The method in brief:
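Read-out is qRT-PCR transcript level normalized to three housekeeping genes, fitted in both directions against 0.5% DMSO. Differentiated HepaRG cells received eight half-log concentrations (top 100 uM) in duplicate for 48 h in serum-free induction medium.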

Read-out in experiment [4]: Interleukin 6 (IL6), IL6 (gene 3569)
The experiment in a line: LTEA_HepaRG_IL6: Life Technologies and Expression Analysis (LTEA) Assay for Interleukin 6 (IL6) using HepaRG (AID 2283509). The method in brief: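 Transcript levels, normalized to three housekeeping genes, were quantified by qRT-PCR after 48 h chemical treatment of HepaRG cells. Eight-point half-log series from 100 uM in 0.5% DMSO, duplicates. Fitted both directions against DMSO baseline.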

Read-out in experiment [5]: Interleukin 6 Receptor (IL6R), IL6R (gene 3570)
Nature of the experiment: LTEA_HepaRG_IL6R: Life Technologies and Expression Analysis (LTEA) Assay for Interleukin 6 Receptor (IL6R) using HepaRG (AID 2283510).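 As to AC50: differentiated human HepaRG liver cells in serum-free induction medium.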 In short, it runs like this:
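In this HepaRG screen, test chemicals act on cells for 48 h at up to 100 uM (eight half-log points, duplicate wells). IL6R expression is quantified by qRT-PCR after normalization to ACTB, GAPDH and POLR2A, with DMSO as baseline.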

Read-out in experiment [6]: Potassium channel subfamily K member 1 (KCNK1), KCNK1 (gene 3775)
Nature of the experiment: LTEA_HepaRG_KCNK1: Life Technologies and Expression Analysis (LTEA) Assay for Potassium channel subfamily K member 1 (KCNK1) using HepaRG (AID 2283511). The method in brief: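 KCNK1 transcript measured by TaqMan qRT-PCR against three housekeeping genes, after HepaRG cells were treated 48 h with eight half-log concentrations (top 100 uM, 0.5% DMSO). Curves fitted bidirectionally relative to vehicle.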

Read-out in experiment [7]: Keratin 19 (KRT19), KRT19 (gene 3880)
Nature of the experiment: LTEA_HepaRG_KRT19: Life Technologies and Expression Analysis (LTEA) Assay for Keratin 19 (KRT19) using HepaRG (AID 2283512). The method in brief:
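KRT19 transcript measured by TaqMan qRT-PCR, referenced to three housekeeping genes, after HepaRG cells received test chemicals for 48 h. Eight half-log concentrations, top 100 uM, 0.5% DMSO vehicle; increases and decreases both fitted.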

Read-out in experiment [8]: JUN Transcription Factor, JUN (gene 3725)
The experiment in a line: LTEA_HepaRG_JUN: Life Technologies and Expression Analysis (LTEA) Assay for JUN Transcription Factor using HepaRG (AID 2283513). The method in brief: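 Gene-expression endpoint: JUN mRNA (qRT-PCR, normalized to three reference genes) in HepaRG cultures treated 48 h with chemicals, duplicate wells, 100 uM maximum with half-log dilutions; bidirectional fitting relative to 0.5% DMSO.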

Read-out in experiment [9]: Lipase C (LIPC), LIPC (gene 3990)
The experiment in a line: LTEA_HepaRG_LIPC: Life Technologies and Expression Analysis (LTEA) Assay for Lipase C (LIPC) using HepaRG (AID 2283514). In short, it runs like this:
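LIPC expression was quantified by qRT-PCR against three housekeeping genes (ACTB, GAPDH, POLR2A). Differentiated human HepaRG cells received eight half-log doses (top 100 uM, 0.5% DMSO) in duplicate for 48 h; fitting bidirectional relative to DMSO.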

Read-out in experiment [10]: Lipoprotein lipase (LPL), LPL (gene 4023)
The experiment in a line: LTEA_HepaRG_LPL: Life Technologies and Expression Analysis (LTEA) Assay for Lipoprotein lipase (LPL) using HepaRG (AID 2283515). In short, it runs like this:
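LPL transcript levels quantified by TaqMan qRT-PCR against three housekeeping genes after 48 h chemical treatment of HepaRG cells. Eight-point half-log series from 100 uM in 0.5% DMSO, tested in duplicate; bidirectional fitting versus vehicle.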

Activity calls are given as the source filed them. The calls were made as follows: active = hit-call score of the fitted dose curve at least 0.9, where 1 is the maximum; inactive = score below 0.9.

Turning to `COC(=O)c1c(C(F)F)nc(C(F)(F)F)c(C2=NCCS2)c1CC(C)C`, the compound was classed as inactive in experiment [1], in experiment [2], in experiment [3], in [4], in experiment [6] and in experiment [7]. Besides, the result in experiment [8], in experiment [9] and in [10] was inactive. The concentration at half-maximal activity (AC50) in experiment [5] is 12.2 µM (active).

Consider `CC(C)C1(C)N=C(c2ncccc2C(=O)O)NC1=O` (stereo unspecified), for which the call in experiment [1], in experiment [2], in [3], in [4], in experiment [5] and in [6] was inactive. The result in [8], in experiment [9] and in [10] was inactive.

For `CNC(=O)N(C)c1nnc(C(C)(C)C)s1`, the outcome in experiment [1], in experiment [2], in experiment [3], in [4], in experiment [5] and in [6] was inactive. In addition, the result in experiment [8], in experiment [9] and in experiment [10] was inactive.

In the case of `COc1cc(OC)nc(NC(=O)NS(=O)(=O)c2ncccc2OCC(F)(F)F)n1`, the call in experiment [1], in experiment [2], in experiment [3], in experiment [4], in experiment [5] and in experiment [6] was inactive. Moreover, the outcome in experiment [7], in [8], in [9] and in [10] was inactive.

On to `O=C1C2CC=CCC2C(=O)N1SC(Cl)(Cl)Cl` (stereo unspecified), for which the compound was classed as inactive in experiment [1], in [2], in experiment [4], in experiment [5], in [6] and in experiment [7]. The compound was called inactive in experiment [8]. The AC50 in experiment [3] is 20.2 µM (active); in experiment [9], 49.2 µM (active); in experiment [10] it was 73.5 µM (active).

For the compound `CCCC(=NOCC)C1=C(O)CC(CC(C)SCC)CC1=O` (stereo unspecified), the result in experiment [1], in experiment [2], in experiment [3], in [4], in experiment [5] and in experiment [6] was inactive. Further, the compound was classed as inactive in [7], in experiment [8], in [9] and in experiment [10].

With `CN=C=S`, the outcome in experiment [1], in [2], in experiment [3], in experiment [4], in experiment [5] and in [6] was inactive. Also, the compound was called inactive in experiment [7], in experiment [8], in [9] and in experiment [10].

Consider `Cn1c(-c2ccccc2)cc(-c2ccccc2)[n+]1C`, for which the AC50 was 13.4 µM (active) in experiment [1]; 50 µM (active) in experiment [3]; 24 µM (active) in experiment [7]; 28 µM (active) in experiment [9]; 11.4 µM (active) in experiment [10]. In addition, the compound was called inactive in [2], in [4], in experiment [5], in experiment [6] and in [8].

Consider `N#Cc1c(Cl)cccc1Cl`, for which the compound was classed as inactive in [1], in experiment [2], in experiment [3], in experiment [4], in [5] and in experiment [6]. Further, the compound was classed as inactive in experiment [7], in experiment [8], in experiment [9] and in experiment [10].

For the compound `CC(C)(C)C(=O)C(Oc1ccc(Cl)cc1)n1cncn1` (stereo unspecified), the outcome in experiment [2], in [3], in experiment [4], in experiment [5], in experiment [6] and in experiment [7] was inactive. The compound was called inactive in experiment [8], in [9] and in experiment [10].

On to `CCOc1nc(F)cc2nc(S(=O)(=O)Nc3c(Cl)cccc3Cl)nn12`, for which the AC50 in [1] is 14.4 µM (active); in experiment [3] it was 50 µM (active); in [4], 29.8 µM (active); in experiment [7], 9.92 µM (active). In addition, the call in experiment [2], in [5], in experiment [6], in [8], in [9] and in experiment [10] was inactive.

Take `CC(C)N1C(=O)c2ccccc2NS1(=O)=O`: the call in experiment [1], in [2], in [3], in [4], in [5] and in [6] was inactive. The compound was classed as inactive in experiment [7], in experiment [8], in experiment [9] and in experiment [10].

Take `CCSC(=O)N1CCCCCC1`: the compound was classed as inactive in experiment [1], in experiment [2], in experiment [3], in experiment [4], in experiment [5] and in experiment [6]. Also, the call in experiment [7], in experiment [8], in experiment [9] and in [10] was inactive.

For the compound `CCOc1nc(C(Cl)(Cl)Cl)ns1`, the AC50 in [1] is 0.965 µM (active); in experiment [2], 1.38 µM (active); in experiment [3] it was 1.01 µM (active); in experiment [4] it was 15 µM (active); in experiment [5] it was 0.987 µM (active); in [6] it was 1.22 µM (active). Also, the AC50 in experiment [8] is 1.89 µM (active); in experiment [9] it was 0.944 µM (active); in experiment [10], 1.06 µM (active). The call in experiment [7] was inactive.

Take `CSC(=O)c1c(C(F)F)nc(C(F)(F)F)c(C(=O)SC)c1CC(C)C`: the values for the AC50 in experiment [1], in experiment [3] and in experiment [9] were 66 µM (active), 49.8 µM (active) and 91.9 µM (active), respectively. The compound was classed as inactive in experiment [2], in experiment [4], in experiment [5], in [6], in experiment [7] and in [8]. Also, the call in experiment [10] was inactive.

In the case of `CCOc1cc(C(C)(C)C)ccc1C1COC(c2c(F)cccc2F)=N1` (stereo unspecified), the AC50 in experiment [1] was 16.6 µM (active); in experiment [7], 4.11 µM (active); in [9], 33 µM (active); in experiment [10], 52.9 µM (active). Also, the compound was called inactive in experiment [2], in experiment [3], in experiment [4], in experiment [5], in experiment [6] and in experiment [8].

With `Cc1nc(N(C)C)nc(OC(=O)N(C)C)c1C`, the outcome in experiment [1], in experiment [2], in experiment [3], in experiment [4], in [5] and in experiment [6] was inactive. In addition, the compound was called inactive in experiment [7], in experiment [8], in experiment [9] and in experiment [10].

On to `COCC(C)N(C(=O)CCl)c1c(C)csc1C` (stereo unspecified), for which the results for the AC50 in experiment [1] and in experiment [4] were 50 µM (active) and 22.7 µM (active), respectively. The outcome in experiment [2], in experiment [3], in experiment [5], in experiment [6], in experiment [8] and in [9] was inactive. The compound was classed as inactive in experiment [10].
